In all, about 5,500 compounds went through this assay and about 2,000 (36%) were called active. Inconclusive results (about 18%) are left out. No stated cut-off is given here; in the data, active means normalized growth mostly below about 0.91 (no sharp cut-off); inconclusive means no clear call, values can overlap the other calls; inactive means mostly above about 0.92. This is one part of the list.
Assay: chemical genetic growth profiling, strain panel (AID 1159580);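 further: tested at 20 µM; growth read once vehicle control cultures reached saturation at 30 °C; 1 = growth at the plate median or of vehicle wells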
Conditions: S. cerevisiae deletion strains, growth OD

Measured: normalized growth

CCC(=O)OCC(=O)C1(OC(=O)CC)C(C)CC2C3C(Cl)CC4=CC(=O)C=CC4(C)C3C(O)CC21C (stereo not given)
inactive: locus YAL021C, strain ccr4, stronger effect = lower value 1.02 | locus YAL026C, strain drs2, stronger effect = lower value 1.03 | locus YAL030W, strain snc1, stronger effect = lower value 1.01 | locus YBL061C, strain skt5, stronger effect = lower value 1.01 | locus YBR009C, strain hhf1, stronger effect = lower value 1.09 | locus YBR023C, strain chs3, stronger effect = lower value 1.02 | locus YBR171W, strain sec66, stronger effect = lower value 1.04 | locus YBR231C, strain swc5, stronger effect = lower value 1.02 | locus YBR279W, strain paf1, stronger effect = lower value 1.01 | locus YCL011C, strain gbp2, stronger effect = lower value 1.06 | locus YCL016C, strain dcc1, stronger effect = lower value 1.04 | locus YCL069W, strain vba3, stronger effect = lower value 1.04 | locus YCR088W, strain abp1, stronger effect = lower value 1.03 | locus YDL005C, strain med2, stronger effect = lower value 1.02 | locus YDL040C, strain nat1, stronger effect = lower value 1.01 | locus YDR001C, strain nth1, stronger effect = lower value 1.04 | locus YDR069C, strain doa4, stronger effect = lower value 1.02 | locus YDR137W, strain rgp1, stronger effect = lower value 1.03 | locus YDR159W, strain sac3, stronger effect = lower value 1.01 | locus YDR195W, strain ref2 1 | locus YDR297W, strain sur2, stronger effect = lower value 1.03 | locus YDR334W, strain swr1, stronger effect = lower value 1.02 | locus YDR335W, strain msn5, stronger effect = lower value 1.05 | locus YDR392W, strain spt3, stronger effect = lower value 1.08 | locus YEL003W, strain gim4, stronger effect = lower value 1.04 | locus YEL037C, strain rad23, stronger effect = lower value 1.05 | locus YEL061C, strain CIN8 (second series), stronger effect = lower value 1.02 | locus YER015W, strain faa2, stronger effect = lower value 1.01 | locus YER016W, strain bim1, stronger effect = lower value 1.04 | locus YER111C, strain swi4, stronger effect = lower value 1.04 | locus YER155C, strain BEM2 (second series), stronger effect = lower value 1.08 | locus YFR010W, strain ubp6, stronger effect = lower value 1.02 | locus YGL167C, strain pmr1, stronger effect = lower value 1.06 | locus YGL173C, strain kem1, stronger effect = lower value 1.02 | locus YGL227W, strain vid30, stronger effect = lower value 1.01 | locus YGL240W, strain doc1, stronger effect = lower value 1.01 | locus YGL253W, strain hxk2, stronger effect = lower value 1.02 | locus YHR013C, strain ard1, stronger effect = lower value 1.08 | locus YHR027C, strain rpn1, stronger effect = lower value 1.03 | locus YHR142W, strain chs7, stronger effect = lower value 1.04 | locus YJL092W, strain hpr5, stronger effect = lower value 1.04 | locus YJL095W, strain BCK1 (second series), stronger effect = lower value 1.06 | locus YJL115W, strain asf1, stronger effect = lower value 1.02 | locus YJL129C, strain trk1, stronger effect = lower value 0.987 | locus YJL154C, strain vps35, stronger effect = lower value 1.03 | locus YJL164C, strain tpk1, stronger effect = lower value 1.07 | locus YJL166W, strain qcr8, stronger effect = lower value 1 | locus YKL160W, strain elf1, stronger effect = lower value 1.04 | locus YKR026C, strain gcn3, stronger effect = lower value 1.03 | locus YKR091W, strain srl3, stronger effect = lower value 1.03 | locus YLL001W, strain dnm1, stronger effect = lower value 1.06 | locus YLL026W, stronger effect = lower value 1.04 | locus YLL041C, strain sdh2, stronger effect = lower value 1.05 | locus YLR027C, strain aat2, stronger effect = lower value 1.06 | locus YLR221C, strain rsa3, stronger effect = lower value 1.07 | locus YLR258W, strain gsy2, stronger effect = lower value 1.07 | locus YLR262C, strain YPT6 (second series), stronger effect = lower value 1.04 | locus YLR320W, strain mms22, stronger effect = lower value 1.02 | locus YLR342W, strain FKS1, stronger effect = lower value 1.03 | locus YLR357W, strain rsc2, stronger effect = lower value 1.09 | locus YLR370C, strain arc18, stronger effect = lower value 1.03 | locus YLR384C, strain iki3, stronger effect = lower value 1.03 | locus YML120C, strain ndi1, stronger effect = lower value 1.02 | locus YMR058W, strain fet3, stronger effect = lower value 1.02 | locus YMR125W, strain sto1, stronger effect = lower value 1.07 | locus YMR129W, stronger effect = lower value 1.03 | locus YMR205C, strain PFK2, stronger effect = lower value 1.02 | locus YMR231W, strain pep5, stronger effect = lower value 1.03 | locus YNL071W, strain lat1, stronger effect = lower value 1.02 | locus YNL209W, strain ssb2, stronger effect = lower value 1.01 | locus YNL248C, strain rpa49, stronger effect = lower value 1.03 | locus YNL322C, strain KRE1 (second series), stronger effect = lower value 1.01 | locus YNR049C, strain mso1, stronger effect = lower value 1.03 | locus YOR001W, strain rrp6, stronger effect = lower value 1.04 | locus YOR070C, strain gyp1, stronger effect = lower value 1.02 | locus YOR080W, strain dia2, stronger effect = lower value 1.02 | locus YOR083W, strain WHI5, stronger effect = lower value 1.04 | locus YOR106W, strain vam3, stronger effect = lower value 1 | locus YOR265W, strain rbl2, stronger effect = lower value 1.02 | locus YOR270C, strain vph1, stronger effect = lower value 0.923 | locus YOR290C, strain snf2, stronger effect = lower value 1.06 | locus YPL051W, strain arl3, stronger effect = lower value 1.04 | locus YPL078C, strain atp4, stronger effect = lower value 0.999 | locus YPL106C, strain sse1, stronger effect = lower value 1.12 | locus YPL240C, strain hsp82, stronger effect = lower value 1.02

From PubChem BioAssay AID1159580 (chemical genetic matrix, 2015)
